Molecules are shown by their SMILES. Unmarked numbers belong to inactive results.

This assay concerns Vero E6 infected with SARS-CoV-2. Briefly: inhibition of SARS-CoV-2 cytopathic effect; higher = more antiviral protection, active = above 15. The conditions noted are these: 100 nM; 48 h.
Turning to `N[C@@H](C(=O)N[C@@H]1C(=O)N2C(C(=O)O)=C(Cl)CC[C@H]12)c1ccccc1` [loracarbef], the “inhibition of SARS-CoV-2 cytopathic effect” value (shortened to “inhibition”) was 2.95%.
For `Cc1cnc(-c2cnc(NCCNc3ccc(C#N)cn3)nc2-c2ccc(Cl)cc2Cl)[nH]1` the value was -2.16%; for `CNCCCOc1cc(F)c(-c2c(Cl)nc3ncnn3c2N[C@@H](C)C(F)(F)F)c(F)c1` [cevipabulin], 2.89%.
`CC(=C(CCO)SSCC1CCCO1)N(C=O)Cc1cnc(C)nc1N` (stereo in doubt) [fursultiamine]: the “inhibition” value is 2.45%.
In the case of `CC(C)(C)[C@]1(O)CCN2C[C@H]3c4ccccc4CCc4cccc(c43)[C@@H]2C1` [butaclamol], the “inhibition” value is 0.21%.
For `CCC(=O)OCC(=O)[C@@]1(OC(=O)CC)[C@@H](C)C[C@H]2[C@@H]3CCC4=CC(=O)C=C[C@]4(C)[C@@]3(Cl)[C@@H](O)C[C@@]21C` [beclomethasone-dipropionate] the value was -11.4%; for `C/N=C(/NC#N)NCCSCc1csc(NC(=N)N)n1` [tiotidine], -1.51%.
As for `CCCNC(=O)N1N=C(c2ccc(N)cc2)c2cc3c(cc2C1C)OCO3` (configuration not stated), the figure is 1.6%; as for `Cc1ncc([N+](=O)[O-])n1CC(C)O` (configuration not stated) [secnidazole], -5.52%.
As for `CC(=O)Nc1nnc(S(N)(=O)=O)s1` [acetazolamide], the figure is -1.3%.
Turning to `CC1(C)C(=O)N(c2ccc(C#N)c(C(F)(F)F)c2)C(=O)N1CCCCO`, the “inhibition” value was 4.71%.
As for `CC1(C)[C@@H](O)CC[C@]2(C)[C@H]3C(=O)C=C4[C@@H]5C[C@@](C)(C(=O)O)CC[C@]5(C)CC[C@@]4(C)[C@]3(C)CC[C@@H]12` [enoxolone], the figure is -1.05%.

For the origin of these results see the supplement of paper PMC13380429.
